PubChem BioAssay (NCATS)
“And” between values parts separate entries of the source, which are not always exact repeats. Equal entries are not always repeated. Inconclusive results are not listed. The source made the active and inactive calls. Unless noted, the call rests on the fitted dose curve; in most records, active means well fitted curve in the direction sought with a large enough effect; inconclusive means small, poorly fitted or top-dose-only effect, or another doubt; inactive means no such curve, though single readings can be large; an effect the other way counts as inactive or inconclusive.

Tests used:
[1] = molecular target: Guanine nucleotide-binding protein G(i) subunit alpha-1 (Homo sapiens) (UniProt P63096); assay: qHTS Assay for Inhibitors of RGS12 GoLoco Motif Activity (Green Fluorophore) (AID 879);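 further: 0% = labeled peptide with Gαi1 and full inhibition = labeled peptide alone without protein; negative values mean loss of peptide binding seen as reduced polarization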
Chain of Guanine nucleotide-binding protein G(i) subunit alpha-1 (Homo sapiens) (P63096 whole entry, looked up): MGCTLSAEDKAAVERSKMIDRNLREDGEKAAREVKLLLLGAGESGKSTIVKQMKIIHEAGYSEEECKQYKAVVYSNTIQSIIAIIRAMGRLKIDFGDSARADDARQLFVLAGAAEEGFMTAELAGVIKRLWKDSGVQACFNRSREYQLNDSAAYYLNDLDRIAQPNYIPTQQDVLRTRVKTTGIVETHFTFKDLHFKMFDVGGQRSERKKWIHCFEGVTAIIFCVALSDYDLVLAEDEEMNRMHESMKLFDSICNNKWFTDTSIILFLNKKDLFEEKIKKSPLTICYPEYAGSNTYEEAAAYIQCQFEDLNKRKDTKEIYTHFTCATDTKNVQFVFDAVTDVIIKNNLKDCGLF
Procedure, shortened: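 Fluorescence polarization assay: 50 nM Gαi1 with 10 nM FITC-labeled RGS12 GoLoco peptide in 10 mM Tris pH 7.5, 150 mM NaCl, 0.1 mM GDP, 0.05% NP40, 10 min at room temperature with compound.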

[2] = qHTS Assay for Identification of Small Molecule Antagonists for NFkB Signaling Pathway (AID 895; active means well fitted inhibition curve with a large enough effect in the signal ratio, with a control signal flat, not every such curve was filed as active; the % refers to the signal ratio; further: on the % scale 0 is the no-effect control and ±100 the full control effect)
Procedure, shortened: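 Beta-lactamase reporter read-out (460 and 530 nm emission ratio, 405 nm excitation, 2 hrs substrate loading RT) after 5 hr stimulation with 10 pM TNF alpha in compound-treated NFkB-bla ME-180 cells in low-serum medium.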

[3] = qHTS Assay for Identification of Small Molecule Agonists for Thrombopoietin (TPO) Signaling Pathway (AID 917); further: on the % scale 0 is the no-effect control and ±100 the full control effect
Procedure, shortened: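 Activators of TPO signaling were sought in murine Ba/F3 cells transfected with the human receptor, using a luciferase gene driven by the Glycoprotein IIb promoter; 24-hr compound exposure at 37 C alongside 26 pM TPO, in IL-3-free medium.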

[4] = molecular target: Muscarinic acetylcholine receptor M1 (Rattus norvegicus) (UniProt P08482); assay: qHTS Assay for Antagonists of Acetylcholine Muscarinic M1 Receptor: Kinetic Measurement of Intracellular Calcium Response (AID 943); further: nearly all actives have a fitted effect of over 75% in size; further: potency means the concentration at half of the fitted maximal effect
Chain of Muscarinic acetylcholine receptor M1 (Rattus norvegicus) (P08482 whole entry, looked up): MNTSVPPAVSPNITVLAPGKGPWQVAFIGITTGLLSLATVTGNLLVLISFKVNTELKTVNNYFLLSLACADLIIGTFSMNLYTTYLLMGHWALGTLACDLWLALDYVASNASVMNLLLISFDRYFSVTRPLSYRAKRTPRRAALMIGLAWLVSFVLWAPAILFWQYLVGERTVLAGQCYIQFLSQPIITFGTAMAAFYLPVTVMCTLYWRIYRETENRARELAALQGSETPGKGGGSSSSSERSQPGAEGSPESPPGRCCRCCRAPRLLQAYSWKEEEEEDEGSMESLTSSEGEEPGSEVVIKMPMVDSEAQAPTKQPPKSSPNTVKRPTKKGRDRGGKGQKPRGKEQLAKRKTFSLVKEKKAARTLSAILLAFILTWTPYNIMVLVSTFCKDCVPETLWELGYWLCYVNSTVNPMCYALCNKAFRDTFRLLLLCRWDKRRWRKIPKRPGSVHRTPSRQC
Procedure, shortened: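 Rat M1-CHO cells, 2000/well, overnight → Fluo-4 no-wash dye with probenecid, 1 h 37C → compound 10 min, room temp → basal read 6 s → carbachol EC80 (100 nM) → 4 min kinetic read; peak/basal.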

[5] = molecular target: Muscarinic acetylcholine receptor M1 (Rattus norvegicus) (UniProt P08482); assay: qHTS Assay for Antagonists of Acetylcholine Muscarinic M1 Receptor: Measurement of IP-One Response (AID 944); further: nearly all actives have a fitted effect of over 75% in size; further: potency means the concentration at half of the fitted maximal effect
Procedure, shortened: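 M1-CHO (rat), 2000 cells/well, overnight recovery; cpd 10 min; carbachol EC80 (200 nM), 30 min, HEPES buffer + 50 mM LiCl pH 7.4; IP-One HTRF, Ex 337, Em 620/665 nm.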

[6] = molecular target: Cytochrome P450 2D6 (Homo sapiens) (UniProt P10635); assay: qHTS Assay for Inhibitors and Substrates of Cytochrome P450 2D6 (AID 891); further: potency means the concentration at half of the fitted maximal effect; nearly all actives have a fitted effect of over 60% in size
Chain of Cytochrome P450 2D6 (Homo sapiens) (P10635 whole entry, looked up): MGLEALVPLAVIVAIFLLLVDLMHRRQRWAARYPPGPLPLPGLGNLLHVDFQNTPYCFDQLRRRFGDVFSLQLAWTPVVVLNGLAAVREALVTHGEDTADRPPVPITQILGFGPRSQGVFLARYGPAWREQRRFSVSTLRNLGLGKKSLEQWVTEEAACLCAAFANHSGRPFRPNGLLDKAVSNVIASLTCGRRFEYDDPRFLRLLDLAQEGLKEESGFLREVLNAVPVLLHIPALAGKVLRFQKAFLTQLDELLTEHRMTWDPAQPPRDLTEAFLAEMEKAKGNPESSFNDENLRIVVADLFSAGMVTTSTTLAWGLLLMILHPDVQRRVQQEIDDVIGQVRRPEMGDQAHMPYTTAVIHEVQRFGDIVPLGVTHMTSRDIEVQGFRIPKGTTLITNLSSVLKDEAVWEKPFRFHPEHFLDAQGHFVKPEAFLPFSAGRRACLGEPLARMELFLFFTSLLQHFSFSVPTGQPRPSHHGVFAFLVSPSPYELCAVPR
Procedure, shortened: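 Human CYP2D6 (5 nM) with 30 uM Luciferin-ME EGE (at Km) in 100 mM KPO4, compound preincubated 10 min, then NADPH regeneration system for 60 min at room temperature. Luciferin read by luminescence; normalized to 1.43 uM quinidine.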

[7] = Confirmation and Secondary Assay for Modulators of Hemoglobin Beta Chain Splicing at IVS2 654 locus (AID 910);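 further: HeLa cells stably carrying EGFP split by mutant beta-globin IVS2-654 intron; per-well total GFP intensity by laser scanning cytometry after 2-day treatment; % of control where 0% means no effect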
Procedure, shortened: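 Readout: per-well total peak green fluorescence (488 nm ex, 500–520 nm em) from objects 5–250 µm, reflecting correct splicing of an EGFP-654 reporter. Compounds were applied for 2 days at 37 °C to overnight-plated HeLa EGFP-654 cells; controls were DMSO and 500 nM IVS2-654 PNA.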

[8] = Confirmation and Secondary Assay for Modulators of Hemoglobin Beta Chain Splicing at IVS2 705 locus (AID 930);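 further: HeLa cells stably expressing the EGFP-705 splicing reporter; GFP fluorescence per well restored by corrected splicing of the IVS2-705 intron in EGFP; series mostly up to about 46 µM; % of control where 0% means no effect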
Procedure, shortened: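 HeLa EGFP-705 reporter; 500 cells/well, o/n 37C 5% CO2; cpd 2 d; 488 ex/500-520 em laser scan; total peak GFP intensity/well. Ref: 500 nM […] antisense PNA.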

[9] = molecular target: Cytochrome P450 3A4 (Homo sapiens) (UniProt P08684); assay: qHTS Assay for Activators of Cytochrome P450 3A4 (AID 885); further: nearly all actives have a fitted effect of over 65% in size
Chain of Cytochrome P450 3A4 (Homo sapiens) (P08684 whole entry, looked up): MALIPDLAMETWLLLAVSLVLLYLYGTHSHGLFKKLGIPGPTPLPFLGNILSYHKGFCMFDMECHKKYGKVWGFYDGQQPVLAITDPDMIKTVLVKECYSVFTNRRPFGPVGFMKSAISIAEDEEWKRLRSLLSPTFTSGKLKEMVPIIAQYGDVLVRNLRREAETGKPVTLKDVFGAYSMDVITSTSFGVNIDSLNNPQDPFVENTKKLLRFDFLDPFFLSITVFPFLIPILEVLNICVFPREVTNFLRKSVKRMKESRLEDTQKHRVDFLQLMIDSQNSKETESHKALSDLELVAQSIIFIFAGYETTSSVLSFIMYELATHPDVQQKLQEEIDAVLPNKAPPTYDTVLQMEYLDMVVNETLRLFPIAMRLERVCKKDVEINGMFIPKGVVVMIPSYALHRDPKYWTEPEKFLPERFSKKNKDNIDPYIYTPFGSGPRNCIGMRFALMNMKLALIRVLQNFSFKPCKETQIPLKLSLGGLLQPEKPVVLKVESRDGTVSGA
Procedure, shortened: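 Human CYP3A4 (20 nM) with Luciferin-PPXE at 25 uM (its KM) in 200 mM KPO4; 10 min compound preincubation, then NADPH regeneration and 60 min reaction at RT. Luciferin read by luminescence; normalized to 57 uM ketoconazole full inhibition.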

[10] = molecular target: Pyruvate kinase (Leishmania mexicana) (UniProt Q27686); assay: qHTS Validation Assay for Inhibitors of Leishmania Mexicana Pyruvate Kinase (AID 945);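 further: 0% = DMSO only neutral control wells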
Chain of Pyruvate kinase (Leishmania mexicana) (Q27686 2-499 E452W): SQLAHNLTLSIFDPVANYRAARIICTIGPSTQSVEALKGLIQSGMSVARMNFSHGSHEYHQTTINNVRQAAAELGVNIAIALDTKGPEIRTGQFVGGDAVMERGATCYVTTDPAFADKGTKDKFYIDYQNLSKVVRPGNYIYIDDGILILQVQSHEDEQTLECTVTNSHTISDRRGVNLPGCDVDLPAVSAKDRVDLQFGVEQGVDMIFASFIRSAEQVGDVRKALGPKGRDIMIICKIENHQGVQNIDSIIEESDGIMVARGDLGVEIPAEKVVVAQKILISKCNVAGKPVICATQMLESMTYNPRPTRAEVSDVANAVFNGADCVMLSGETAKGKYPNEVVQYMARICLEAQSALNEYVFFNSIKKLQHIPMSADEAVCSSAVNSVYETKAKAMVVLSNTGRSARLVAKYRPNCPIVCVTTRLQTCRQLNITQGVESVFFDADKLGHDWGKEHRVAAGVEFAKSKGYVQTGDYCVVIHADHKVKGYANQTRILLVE
Procedure, shortened: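 Substrate mix (0.5 mM PEP, 0.1 mM ADP, 7 mM MgCl2, 50 mM KCl, pH 7.2 imidazole) received compound by pin tool, then 0.2 nM LmPYK E451W. After 1 h at room temperature, PKLight was added and luminescence measured.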

[11] = qHTS Assay for Identification of Small Molecule Agonists for Hypoxia Response Element Signaling Pathway (AID 914; active means well fitted activation curve with a large enough effect in the signal ratio, with a control signal flat, not every such curve was filed as active; the % refers to the signal ratio; further: % of control where 0% means no effect); settings: ME-180 (cervical carcinoma) HRE-bla reporter, beta-lactamase ratio, CoCl2, 17 h; hits give high values
Procedure, shortened: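 Read-out: CCF4 FRET ratio of 460nm to 530nm emission (excitation 405nm) after 2.5 hours at room temperature, taken from HRE-bla ME-180 cells that had been exposed to compound and EC50 CoCl2 for 17 hours.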

[12] = molecular target: Cytochrome P450 2C19 (Homo sapiens) (UniProt P33261); assay: qHTS Assay for Inhibitors and Substrates of Cytochrome P450 2C19 (AID 899); further: nearly all actives have a fitted effect of over 60% in size; further: potency means the concentration at half of the fitted maximal effect
Chain of Cytochrome P450 2C19 (Homo sapiens) (P33261 whole entry, looked up): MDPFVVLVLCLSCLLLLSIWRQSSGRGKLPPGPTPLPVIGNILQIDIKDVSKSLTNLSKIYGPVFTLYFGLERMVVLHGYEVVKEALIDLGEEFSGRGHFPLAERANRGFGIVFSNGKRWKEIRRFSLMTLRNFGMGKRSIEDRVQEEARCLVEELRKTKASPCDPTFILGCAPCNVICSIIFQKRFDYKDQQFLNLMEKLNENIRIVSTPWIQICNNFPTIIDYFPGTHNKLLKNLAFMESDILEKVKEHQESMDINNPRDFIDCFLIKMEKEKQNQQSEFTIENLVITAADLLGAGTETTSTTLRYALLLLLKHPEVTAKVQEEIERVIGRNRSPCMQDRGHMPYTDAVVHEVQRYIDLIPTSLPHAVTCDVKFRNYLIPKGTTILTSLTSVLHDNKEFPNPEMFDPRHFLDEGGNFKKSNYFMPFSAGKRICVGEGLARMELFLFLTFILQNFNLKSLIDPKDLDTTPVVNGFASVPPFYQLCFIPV
Procedure, shortened: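 Reactions contain 5nM enzyme, 10uM Luciferin-H EGE (KM) and 50mM KPO4; compound preincubates 10 min at 37C, NADPH regeneration starts turnover for 60 min. Luminescence after detection reagent gives activity.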

[13] = molecular target: Cytochrome P450 2C9 (Homo sapiens) (UniProt P11712); assay: qHTS Assay for Inhibitors and Substrates of Cytochrome P450 2C9 (AID 883); further: nearly all actives have a fitted effect of over 60% in size; further: potency means the concentration at half of the fitted maximal effect
Chain of Cytochrome P450 2C9 (Homo sapiens) (P11712 whole entry, looked up): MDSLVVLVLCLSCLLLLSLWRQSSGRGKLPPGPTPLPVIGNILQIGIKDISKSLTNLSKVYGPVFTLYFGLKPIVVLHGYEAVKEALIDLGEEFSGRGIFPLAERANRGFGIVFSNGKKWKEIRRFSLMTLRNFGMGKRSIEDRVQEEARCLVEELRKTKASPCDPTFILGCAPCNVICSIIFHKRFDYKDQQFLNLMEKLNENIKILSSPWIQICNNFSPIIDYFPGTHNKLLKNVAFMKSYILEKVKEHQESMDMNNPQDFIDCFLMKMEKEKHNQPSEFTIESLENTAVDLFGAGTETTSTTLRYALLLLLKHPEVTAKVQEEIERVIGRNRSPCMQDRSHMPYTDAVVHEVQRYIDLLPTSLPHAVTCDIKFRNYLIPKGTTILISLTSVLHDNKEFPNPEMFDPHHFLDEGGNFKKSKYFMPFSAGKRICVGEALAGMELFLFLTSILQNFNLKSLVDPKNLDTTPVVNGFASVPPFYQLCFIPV
Procedure, shortened: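 Turnover of Luciferin-H (100uM, KM) by 10nM human CYP2C9 was measured over 60 min at 37C with NADPH regeneration; inhibitors and some substrates reduce luminescence. Data normalized to sulphaphenazole 57uM.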

O=C(O)CN(CCOCCOCCN(CC(=O)O)CC(=O)O)CC(=O)O
inactive: Potency [1] | Potency [2] | outcome [3] | Potency [4] | Potency [5]

CC(C)[N+](C)(CCOC(=O)C1c2ccccc2Oc2ccccc21)C(C)C
active: Potency [6] 1.26 µM | Potency [4] 11.2 nM | Potency [5] 0.001 µM
inactive: Potency [1] | outcome [7] | outcome [3] | outcome [8]

CC(=O)Oc1cc(C(C)C)c(OCCN(C)C)cc1C
active: Potency [5] 12.6 µM
inactive: Potency [1] | Potency [2] | outcome [3]

C[C@]12C=CC(=O)C=C1CC[C@H]1[C@@H]3C[C@@H](O)[C@](O)(C(=O)CO)[C@@]3(C)C[C@H](O)[C@@]12F
inactive: Potency [1] | Potency [9] | outcome [3] | Potency [10]

CCN1CCc2nc(N)oc2CC1
inactive: Potency [1] | Potency [9] | outcome [3] | Potency [10]

CCCCNc1ccc(C(=O)OCCN(C)C)cc1
inactive: Potency [1] | outcome [7] | outcome [3]

CN/C(=C\[N+](=O)[O-])NCCSCc1ccc(CN(C)C)o1
inactive: Potency [1] | outcome [7] | outcome [3] | outcome [8] | Potency [5]

c1cc(CN2CCCCC2)cc(OCCCNc2nc3ccccc3s2)c1
inactive: Potency [1] | Potency [9] | Potency [10]
active: Potency [4] 8910 nM | Potency [5] 14.1 µM

OCCN1CCN(CCCN2c3ccccc3C=Cc3ccccc32)CC1
inactive: Potency [1] | Potency [9] | outcome [3] | Potency [10]
active: Potency [4] 3.16 µM and 3.55 µM | Potency [5] 3.55 µM and 4.47 µM

CN(C)CCCN1c2ccccc2Sc2ccc(C(F)(F)F)cc21
inactive: Potency [1] | outcome [7] | activation [11] 12.9%
active: Potency [6] 794 nM and 398 nM | Potency [4] 158 nM | Potency [5] 1 µM

C#CCN(C)CCCOc1ccc(Cl)cc1Cl
active: Potency [6] 2 µM and 398 nM | Potency [12] 5.01 µM and 2.51 µM
inactive: Potency [1] | Potency [10]

CN(C)CCOC(=O)COc1ccc(Cl)cc1
inactive: Potency [1] | Potency [9] | Potency [12] | outcome [7] | outcome [3] | Potency [4] | Potency [5] | Potency [10]

CCCC(C(=O)OCCN(CC)CC)(c1ccccc1)c1ccccc1
active: Potency [6] 63.1 nM and 15.8 nM | Potency [4] 447 nM | Potency [5] 11.2 µM
inactive: Potency [1] | Potency [9] | outcome [7] | outcome [3] | outcome [8]

CCN(CC)CCOCCOC(=O)C1(c2ccccc2)CCCC1
inactive: Potency [1] | outcome [7] | outcome [3]

CCC(=O)c1ccc2c(c1)N(CCCN(C)C)c1ccccc1S2
active: Potency [6] 2 µM | Potency [4] 398 nM | Potency [5] 1.41 µM
inactive: Potency [1] | Potency [2]

CCc1cccc(N(C)C(N)=Nc2cccc3ccccc23)c1
inactive: Potency [1] | Potency [2] | activation [11] -13% | Potency [10]
active: Potency [6] 0.199 µM

C[C@]12CCC(=O)C=C1CC[C@@H]1[C@@H]2C(=O)C[C@@]2(C)[C@H]1CC[C@]2(O)C(=O)CO
inactive: Potency [1] | Potency [9] | Potency [2] | outcome [3] | Potency [10]

CN(C)CC/C=C1\c2ccccc2COc2ccccc21
active: Potency [6] 3.16 µM and 3.98 µM
inactive: Potency [1] | outcome [3] | Potency [10]

CCN(CC)CC(=O)Nc1c(C)cccc1C
inactive: Potency [1] | Potency [2] | outcome [7] | outcome [3]

N[C@@H](COP(=O)(O)O)C(=O)O
inactive: Potency [1] | Potency [9] | Potency [2] | Potency [12] | outcome [3] | Potency [4] | Potency [5] | Potency [10]

COc1ccc2c(c1OC)C(=O)O[C@@H]2[C@H]1c2c(cc3c(c2OC)OCO3)CCN1C
active: Potency [13] 126 nM | Potency [12] 158 nM

CN(C)CCN(Cc1cccs1)c1ccccn1
inactive: Potency [13]

CCCCCCCC/C=C\CCCCCCCC(=O)NCc1ccc(O)c(OC)c1
inactive: Potency [9]
active: Potency [6] 3.16 µM
